Experimental data published in paper PMC5540273 (PLoS ONE, 2017).

How the values were obtained:
Conditions in all cases: concentration: 1 μM, replicates: in singlicate; n = 1
AURKC = tested on: AURKC
AXL = tested on: AXL
BIKE = tested on: T1, BIKE
T1 construct: gene BMP2K

BLK = tested on: BLK
BMPR1A = tested on: BMPR1A
BMPR1B = tested on: BMPR1B
BMPR2 = tested on: BMPR2
BMX = tested on: BMX
BRAF = tested on: BRAF
BRK = tested on: T2, BRK
T2 construct: gene PTK6

BRSK1 = tested on: BRSK1
BRSK2 = tested on: BRSK2
BTK = tested on: BTK
BUB1 = tested on: BUB1
CAMK1B = tested on: CAMK1B
CAMK1D = tested on: CAMK1D
CAMK1G = tested on: CAMK1G
CAMK1 = tested on: CAMK1
CAMK2A = tested on: CAMK2A
CAMK2B = tested on: CAMK2B
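Further: KINOMEscan kinase panel screen.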

Row | SMILES | %Inh (AURKC) [%] | %Inh (AXL) [%] | %Inh (BIKE) [%] | %Inh (BLK) [%] | %Inh (BMPR1A) [%] | %Inh (BMPR1B) [%] | %Inh (BMPR2) [%] | %Inh (BMX) [%] | %Inh (BRAF) [%] | %Inh (BRK) [%] | %Inh (BRSK1) [%] | %Inh (BRSK2) [%] | %Inh (BTK) [%] | %Inh (BUB1) [%] | %Inh (CAMK1B) [%] | %Inh (CAMK1D) [%] | %Inh (CAMK1G) [%] | %Inh (CAMK1) [%] | %Inh (CAMK2A) [%] | %Inh (CAMK2B) [%]
1 | COc1ccc(Nc2nccc(N3CCC(NC(=O)c4cccc(NC(C)=O)c4)C3)n2)cc1 (stereo not shown) [GSK1379732] | 1 | 1 | 0 | 40 | 0 | 0 | 9 | 16 | 0 | 0 | 0 | 0 | 36 | 54 | 9 | 8 | 0 | 13 | 0 | 0
2 | O=C(CCO)NCCn1ccc2ncnc(Nc3ccc(Oc4cccc(C(F)(F)F)c4)c(Cl)c3)c21 | 0 | 0 | 0 | 0 | 0 | 0 | 0 | 0 | 0 | 13 | 0 | 0 | 0 | 0 | 0 | 7 | 0 | 0 | 0 | 0
3 | Nc1nccc2scc(-c3ccc4c(c3)CCN4C(=O)Cc3cc(F)ccc3F)c12 [GSK2587663] | 35 | 41 | 10 | 54 | 0 | 0 | 0 | 23 | 3 | 32 | 4 | 0 | 0 | 45 | 27 | 21 | 4 | 29 | 0 | 0
4 | O=C(NCCCN1CCCC1=O)c1cnc(NCc2cc(Cl)ccc2Cl)nc1NC1CCNCC1 | 0 | 41 | 4 | 0 | 6 | 0 | 0 | 0 | 39 | 0 | 6 | 0 | 0 | 0 | 21 | 6 | 0 | 0 | 0 | 0
5 | CCc1nc(-c2cccc(N(C)S(=O)(=O)c3ccccc3)c2)c(-c2ccnc(Nc3ccc(N4CCN(C(C)=O)CC4)nc3)n2)s1 [GSK1645895] | 0 | 0 | 0 | 64 | 0 | 0 | 0 | 15 | 60 | 31 | 0 | 0 | 0 | 0 | 27 | 29 | 16 | 45 | 0 | 0
6 | C[C@H]1CC[C@@H](C(=O)Nc2ccccc2)CN1c1cc(-c2ccc3c(N)n[nH]c3c2)nc(N)n1 [GSK2283293] | 25 | 0 | 23 | 50 | 0 | 0 | 0 | 7 | 0 | 19 | 0 | 0 | 0 | 49 | 23 | 17 | 0 | 11 | 0 | 0
7 | COC(=O)c1cccc(NC(=O)NCCNc2ccnc(Nc3ccc(F)cc3)n2)c1 [GSK1379883] | 32 | 5 | 22 | 0 | 0 | 0 | 0 | 21 | 0 | 24 | 0 | 0 | 0 | 10 | 2 | 21 | 0 | 27 | 0 | 0
8 | Nc1nc(-c2ccc3c(N)n[nH]c3c2)cc(N2CCC[C@@H](C(=O)Nc3ccccc3)C2)n1.O=C(O)C(F)(F)F.O=C(O)C(F)(F)F [GSK2288359] | 34 | 0 | 29 | 0 | 0 | 0 | 10 | 0 | 5 | 5 | 0 | 0 | 0 | 0 | 26 | 11 | 0 | 5 | 0 | 0
9 | Cc1ccc(NC(=O)c2cccc(C#N)c2)cc1-c1ccc(C(=O)Nc2ccncc2)cc1 [GSK1398463] | 6 | 11 | 24 | 31 | 0 | 0 | 0 | 26 | 29 | 14 | 15 | 0 | 0 | 27 | 0 | 42 | 67 | 49 | 7 | 6
10 | CS(=O)(=O)CCNCc1ccc(-c2ccc3ncnc(Nc4ccc(OCc5ccccc5)c(Cl)c4)c3c2)o1.Cl [GW574783] | 2 | 42 | 19 | 49 | 0 | 0 | 0 | 19 | 9 | 0 | 1 | 0 | 0 | 26 | 0 | 4 | 27 | 14 | 0 | 0
11 | Cc1cc(N2CCC(NS(=O)(=O)c3ccc(F)cc3)CC2)nc(Nc2cccc(C#N)c2)n1.O=C(O)C(F)(F)F [GSK1653537] | 18 | 7 | 21 | 25 | 0 | 0 | 0 | 14 | 0 | 21 | 7 | 0 | 0 | 0 | 0 | 8 | 0 | 16 | 0 | 0
